Test [1] relates to P. falciparum NF54-pfs16-GFP early (I-III) stage gametocytes. Nature of the test: relative % inhibition of viable gametocyte number; higher = more gametocytocidal. The following applies: stage: early (I-III) gametocyte, incubation 72 h. In outline: (§1)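 NF54 pfs16-GFP gametocytes, magnet-isolated at early (I/IIa, day 2) or late (day 8) stage, were plated at 10% parasitaemia, 0.1% haematocrit in 384-well poly-D-lysine imaging plates with compound in duplicate at 5 or 0.5 µM. Plates were incubated 72 h at 37°C, 5% CO2, 5% O2, then overnight with MitoTracker Red. Confocal imaging counted elongated GFP objects with MitoTracker signal above cut-off as viable gametocytes. Relative inhibition was normalised to in-plate vehicle and positive-control wells.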

Test [2] has as its system P. falciparum NF54-pfs16-GFP late (IV-V) stage gametocytes. The description is as above. The following applies: stage: late (IV-V) gametocyte, incubation 72 h. In outline: as §1

Each structure is given as a SMILES string.

Among the data in the supplement of paper PMC3842684 are relative % inhibition values, retold here.

On to `O=C(NNc1cc(N2CCCC2)nc(N2CCCC2)n1)c1ccccc1`, for which the relative % inhibition in test [1] (0.5 µM) was -9.28%; in test [1] (5 µM) it was -5.49%; in test [2] (0.5 µM) it was 10.9%; in test [2] (5 µM) it was 16.3%.
`CC(=O)c1ccc(NC(=O)CSc2nc(-c3ccccc3Cl)ns2)cc1`: the relative % inhibition in test [1] (0.5 µM) came out at 3.99%; in test [1] (5 µM) it was 39.1%; in test [2] (0.5 µM), 22.2%; in test [2] (5 µM), 5.88%.
On to `CCC(c1ccccc1)c1nn2c(-c3cccs3)nnc2s1` (centres undefined), for which the relative % inhibition in test [1] (0.5 µM) is -3.13%; in test [1] (5 µM) it was -13.5%; in test [2] (0.5 µM), 8.5%; in test [2] (5 µM), 12.4%.
The corresponding values for `COc1ccc(-c2nc3cc(Cc4ccc5[nH]c(-c6ccc(OC)cc6)nc5c4)ccc3[nH]2)cc1` are 48.1%, 100%, 17.1% and 103%.
The corresponding values for `CCOc1cc2c(cc1OCC)C(c1cc(Cl)c(O)c(OCC)c1)NCC2` (centres undefined) are 8.41%, 94.7%, 29.4% and 18.2%.
As for `Cc1cc(NCCN2CCCCC2)c2ccc3ccccc3c2n1`, the relative % inhibition in test [1] (0.5 µM) is 10.2%; in test [1] (5 µM) it was 97.3%; in test [2] (0.5 µM), 4.67%; in test [2] (5 µM) it was 36.7%.
Take `COc1ccc(C(O)(CCC(C)C)C(CN2CCOCC2)c2ccc(Cl)cc2)cc1` (centres undefined): the relative % inhibition in test [1] (0.5 µM) was 6.71%; in test [1] (5 µM), 94.3%; in test [2] (0.5 µM), 12.1%; in test [2] (5 µM), 25%.
Regarding `COc1ccc(C)c2sc(N(Cc3cccnc3)C(=O)c3ccc(C#N)cc3)nc12`, the relative % inhibition in test [1] (0.5 µM) is 11.9%; in test [1] (5 µM), 35.9%; in test [2] (0.5 µM), -23.5%; in test [2] (5 µM) it was 7.81%.
For the compound `CC(C)(C)c1ccc2c(c1)CN(Cc1ccc(Cl)cc1)CO2`, the relative % inhibition in test [1] (0.5 µM) is 9.71%; in test [1] (5 µM), 98.4%; in test [2] (0.5 µM) it was 27.3%; in test [2] (5 µM), 54.6%.
Take `COc1ccc(-c2cc3c(SCC(=O)Nc4cc(C(F)(F)F)ccc4Cl)nccn3n2)cc1`: the relative % inhibition was 14.5% in test [1] (0.5 µM), -14.1% in test [1] (5 µM), -14.3% in test [2] (0.5 µM) and 3.88% in test [2] (5 µM).
Consider `CCC(=O)Nc1nnc(Cc2ccc(OC)c(OC)c2)s1`, for which the relative % inhibition came to 16.8% in test [1] (0.5 µM), 4.14% in test [1] (5 µM), 0.759% in test [2] (0.5 µM) and 6.51% in test [2] (5 µM).
Turning to `Cc1c(C)n(Cc2ccc(F)cc2)c2ccc(C(=O)NCc3ccco3)cc12`, the relative % inhibition in test [1] (0.5 µM) is 19.2%; in test [1] (5 µM), -8.91%; in test [2] (0.5 µM), 16.9%; in test [2] (5 µM) it was 21.7%.
The corresponding values for `O=c1cc(NC2CCN(CCCc3ccccc3)CC2)c2cc(Cl)ccc2o1` are 10.6%, 79.8%, -5.8% and -6.17%.
As for `CN1C=C(c2ccc3ccccc3n2)C(c2c[nH]c3ccccc23)c2ccccc21` (centres undefined), the relative % inhibition in test [1] (0.5 µM) was determined as 16.1%; in test [1] (5 µM) it was 49.6%; in test [2] (0.5 µM) it was 19.8%; in test [2] (5 µM), 34.8%.
For the compound `COc1ccc(C=C2SC(Nc3ccc(F)cc3)=NC2=O)c(OC)c1`, the relative % inhibition was 2.18% in test [1] (0.5 µM), 8.91% in test [1] (5 µM), 24.9% in test [2] (0.5 µM) and 87.9% in test [2] (5 µM).
Turning to `c1ccc(Cn2c(N=Nc3c(Nc4ccccc4)ccc4ccccc34)nc3ccccc32)cc1`, the relative % inhibition was 62.1% in test [1] (0.5 µM), 106% in test [1] (5 µM), 102% in test [2] (0.5 µM) and 100% in test [2] (5 µM).
`CSC1=NC(=Nc2c(C)cccc2C)C2(CCC(C(C)(C)C)CC2)N1c1ccc(Cl)cc1` (centres undefined): the relative % inhibition was found to be 24.7% in test [1] (0.5 µM), 4.25% in test [1] (5 µM), 93.4% in test [2] (0.5 µM) and 103% in test [2] (5 µM).
The corresponding values for `CC1(c2ccccc2)Nc2ccccc2-c2nc3ccccc3n21` (centres undefined) are 1.27%, 32.3%, 46.2% and 46.6%.
For the compound `Cc1ccc(NC(=O)Nc2cccc(Cl)c2)cc1F`, the relative % inhibition is 11% in test [1] (0.5 µM), 28.9% in test [1] (5 µM), -16% in test [2] (0.5 µM) and 21.8% in test [2] (5 µM).
Turning to `CN1c2ccccc2N(C)C1c1ccc2c(c1)OCO2`, the relative % inhibition is 0.225% in test [1] (0.5 µM), -13.6% in test [1] (5 µM), 28.6% in test [2] (0.5 µM) and -1.98% in test [2] (5 µM).
Consider `CC(C)(C)CC(C)(C)NCC(O)COc1ccc(Cl)cc1Cl` (centres undefined), for which the relative % inhibition was 34.8% in test [1] (0.5 µM), 92.4% in test [1] (5 µM), 90.2% in test [2] (0.5 µM) and 114% in test [2] (5 µM).
For `CC(Oc1ccc(NC(=O)c2cccs2)cc1)C(=O)c1ccc(Cl)cc1` (centres undefined), the relative % inhibition in test [1] (0.5 µM) came out at 10.9%; in test [1] (5 µM) it was 23%; in test [2] (0.5 µM), 16.4%; in test [2] (5 µM), 52.1%.
Take `O=C(Nc1ccc(-c2nc3ccccc3[nH]2)cc1)c1ccc(Cl)c(Cl)c1`: the relative % inhibition is 14.9% in test [1] (0.5 µM), -3.57% in test [1] (5 µM), 0.0958% in test [2] (0.5 µM) and -12% in test [2] (5 µM).
Regarding `CSc1ccccc1C(=O)Nc1nc(-c2ccccn2)cs1`, the relative % inhibition was determined as 27.3% in test [1] (0.5 µM), 92.9% in test [1] (5 µM), 19.1% in test [2] (0.5 µM) and 96.9% in test [2] (5 µM).
Regarding `CCOc1ccc2c(c1)CN(Cc1ccc(Cl)cc1)CO2`, the relative % inhibition stood at 15.1% in test [1] (0.5 µM), 84.1% in test [1] (5 µM), 16.2% in test [2] (0.5 µM) and 41.4% in test [2] (5 µM).
On to `COc1cccc(O)c1CN1CCC2(CCCN(Cc3ccc(F)cc3)C2)C1` (centres undefined), for which the relative % inhibition in test [1] (0.5 µM) was 11.3%; in test [1] (5 µM), 80.5%; in test [2] (0.5 µM), 17.2%; in test [2] (5 µM), 98.8%.
`Cc1cc(N2CCCC2)nc(Nc2ccc(NC(=O)CCc3ccccc3)cc2)n1`: the relative % inhibition worked out at 53.7% in test [1] (0.5 µM), 89.6% in test [1] (5 µM), 6.75% in test [2] (0.5 µM) and 21% in test [2] (5 µM).
Turning to `O=C(Nc1ccc(Cl)cc1C(=O)Nc1ccncc1)c1ccc(Cl)cc1Cl`, the relative % inhibition was 20.3% in test [1] (0.5 µM), 31.8% in test [1] (5 µM), -5.7% in test [2] (0.5 µM) and -20.8% in test [2] (5 µM).
With `CCCCc1ccc(NS(=O)(=O)c2cc3c4c(c2)CCN4C(=O)CC3)cc1`, the relative % inhibition in test [1] (0.5 µM) is 12.3%; in test [1] (5 µM) it was 1.37%; in test [2] (0.5 µM), 0.5%; in test [2] (5 µM) it was -7.42%.
Turning to `CCOc1ccc(CCNC(=O)c2cccs2)cc1OCC`, the relative % inhibition is -1.74% in test [1] (0.5 µM), 30.1% in test [1] (5 µM), -6.65% in test [2] (0.5 µM) and 16.1% in test [2] (5 µM).
The corresponding values for `COc1ccc(CNC2CCN(c3ccc(NC(=O)c4cccc(Cl)c4)cc3)CC2)cc1OC` are -12.4%, 79%, -4.13% and -22%.
The corresponding values for `COc1cccc(C(=O)NC(c2ccc(C)cc2)c2cc(Cl)c3cccnc3c2O)c1` (centres undefined) are 12.4%, 82.5%, 46.5% and 65.2%.
For `O=C(Nc1ccc(CN2CCOCC2)cc1)c1ccc(-c2cc(Cl)ccc2Cl)o1`, the relative % inhibition is -3.41% in test [1] (0.5 µM), 20.9% in test [1] (5 µM), -18.1% in test [2] (0.5 µM) and 21.4% in test [2] (5 µM).
As to `COc1ccc2c(=O)cc(C(Cl)(Cl)Cl)oc2c1`, the relative % inhibition in test [1] (0.5 µM) was determined as 68.6%; in test [1] (5 µM) it was 85.1%; in test [2] (0.5 µM), 8.37%; in test [2] (5 µM), 15.5%.
For `CN(C)CCCNc1c2ccccc2nc2ccccc12`, the relative % inhibition in test [1] (0.5 µM) turned out to be 85.1%; in test [1] (5 µM), 101%; in test [2] (0.5 µM) it was 57.9%; in test [2] (5 µM) it was 101%.
For `Cc1ccc(F)cc1NC(=O)c1cc(Cl)ccc1Nc1ccccc1`, the relative % inhibition in test [1] (0.5 µM) was found to be 23.8%; in test [1] (5 µM), 73.8%; in test [2] (0.5 µM), 23.8%; in test [2] (5 µM) it was 46.8%.
